Records with an inconclusive call do not appear. Values without a mark were called inactive. Active and inactive are the calls of the source. Calls follow the shape of the dose curve; as a rule, active = well fitted cell-killing curve with a large enough effect; inconclusive = small, poorly fitted or top-dose-only effect, or effect the other way; inactive = no such curve, though single readings can be large or run the other way.
Potency is read from the fitted curve at half-maximal effect.

The nature of the assay: Viability qHTS for spleen associated tyrosine kinase inhibitor (SYKi) naive MV4-11 cells (AID 1963823). Also: nearly all actives have a fitted effect of over 40% in size. To be noted: MV4-11 AML viability, CellTiter-Glo luminescence, 72 h; series mostly up to 45 µM; viability (% of control): at the top concentration. The essentials: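 SYKi-naive MV4-11 AML cells, 500 per well, were exposed to library compounds for 72 hr at 37 C, 5% CO2. Viability was then read by CellTiter-Glo luminescence after 10 min at room temperature.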
As for `CNC12CC3C[C@@](C)(C1)C[C@](C)(C3)C2`, the “viability (% of control)” value is 69.5%.

Turning to `Cc1ccc(-c2ncccn2)c(C(=O)N2C[C@H](COc3ccc(F)cn3)CC[C@H]2C)c1`, the “viability (% of control)” value was 42.1%.

For `O=C(NCC(=O)N1CCCC1)Nc1ccc2ccccc2c1`, the Potency is 5.8 µM (active).

For the molecule `COc1ccc(S(=O)(=O)Nc2nc(-c3cccc([N+](=O)[O-])c3)cs2)cc1OC`, the “viability (% of control)” value was 71.5%.

With `CCC(CC)n1ccc2c(C(=O)NCc3c(C)cc(C)[nH]c3=O)cc(C#N)cc21`, the “viability (% of control)” value is 88.2%.

For `C[C@H]1C[C@H]2[C@@H]3CCC4=CC(=O)C=C[C@]4(C)[C@@]3(F)[C@@H](O)C[C@]2(C)[C@@]1(O)C(=O)COP(=O)(O)O`, the “viability (% of control)” value was 97.6%.

For `C=C1CCC(OC(C)=O)C2(C)CC3OC(=O)C(C)=C3CC12` (configuration not stated), the “viability (% of control)” value was 91.5%.

In the case of `CC(=O)/C=C/C1C(C)CC(O[C@@H]2O[C@H](CO)[C@@H](O)[C@H](O)[C@H]2O)CC1(C)C` (some centres not stated), the “viability (% of control)” value was 61.2%.

For `C=CC(C)(O)CC/C=C(/C)C(=O)OC1C(OC2OCC(OC3OC(CO)C(O)C(O)C3O)C(OC3OCC(O)C(OC4OC(C)C(O)C(O)C4O)C3O)C2O)COC(OC(=O)C23CCC(C)(C)CC2C2=CCC4C5(C)CCC(OC6OC(CO)C(OC7OC(CO)C(O)C(OC8OCC(O)C(O)C8O)C7O)C(O)C6O)C(C)(C)C5CCC4(C)C2(C)CC3O)C1O` (configuration not stated), the viability (% of control) is 68.9% [at 4.97 µM].

For the molecule `COc1cc(/C=C/CO)ccc1O[C@@H]1O[C@H](CO)[C@@H](O)[C@H](O)[C@H]1O`, the “viability (% of control)” value is 75.9%.

For `CC(=O)OC(CSC1CCC(=O)OC(C)CCC(=O)C1)C(=O)O` (configuration not stated), the “viability (% of control)” value was 72%.

Regarding `CN[C@H](CC(C)C)C(=O)N[C@H]1C(=O)N[C@@H](CC(N)=O)C(=O)N[C@H]2C(=O)N[C@H]3C(=O)N[C@H](C(=O)N[C@H](C(=O)O)c4cc(O)cc(O)c4-c4cc3ccc4O)[C@H](O[C@H]3C[C@](C)(N)[C@@H](O)[C@H](C)O3)c3ccc(c(Cl)c3)Oc3cc2cc(c3O[C@@H]2O[C@H](CO)[C@@H](O)[C@H](O)[C@H]2O[C@H]2C[C@](C)(NCc3ccc(-c4ccc(Cl)cc4)cc3)[C@@H](O)[C@H](C)O2)Oc2ccc(cc2Cl)[C@H]1O`, the “viability (% of control)” value is 97.9% [at 17.3 µM].

The values above are taken from PubChem BioAssay (NCATS).
